Rv3671c protease – Rv3671c (M. tuberculosis) protease inhibition; P9WHR9; inhibition, % at 5.96 µM; actives 0.048% (n = 320,000); in the data active = inhibition above about 38%;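 note: extracellular domain of Rv3671c used as enzyme; 0% = enzyme with DMSO and 100% = no enzyme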
Target sequence (P9WHR9 whole entry, looked up, the tested form may be a part): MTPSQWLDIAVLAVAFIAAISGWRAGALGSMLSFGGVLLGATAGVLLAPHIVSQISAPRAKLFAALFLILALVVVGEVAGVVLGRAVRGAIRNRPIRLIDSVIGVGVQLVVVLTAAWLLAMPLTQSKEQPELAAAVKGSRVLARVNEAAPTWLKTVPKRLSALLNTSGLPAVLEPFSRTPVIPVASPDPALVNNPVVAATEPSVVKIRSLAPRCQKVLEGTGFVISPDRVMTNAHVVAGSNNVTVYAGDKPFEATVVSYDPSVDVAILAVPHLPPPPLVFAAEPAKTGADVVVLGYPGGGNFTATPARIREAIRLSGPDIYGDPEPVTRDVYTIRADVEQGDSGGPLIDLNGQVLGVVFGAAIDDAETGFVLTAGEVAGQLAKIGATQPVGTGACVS
FadD28 FP inh – inhibitors of Mycobacterium tuberculosis FadD28 bisubstrate binding; inhibition, % at 12.5 µM; actives 0.22% (n = 360,000); FadD28 bisubstrate probe binding, fluorescence polarization; in the data active = inhibition above about 8.5%, passing the limit was not always enough
RecA intein inh – inhibitors of M. tuberculosis RecA intein splicing. cell-free RecA intein splicing, fluorescence. inhibition, % (test concentration not listed). actives 0.75% (n = 290,000). AID 2221; in the data active = inhibition above about 30%;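 note: 0% = vehicle wells and 100% = reference inhibitor control wells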
Mtb BioA inh – BioA (M. tuberculosis) enzyme inhibition. purified M. tuberculosis BioA enzyme, plate reader. inhibition, % at 9.99 µM. actives 0.096% (n = 360,000). AID 602481; in the data active = inhibition above about 40%
TcdB inh – TcdB glycohydrolase inhibition | P18177 | TcdB glycohydrolase enzymatic assay, plate reader | inhibition, % at 9.99 µM | actives 0.24% (n = 350,000); in the data active = inhibition above about 10%
UGM FP inh – inhibitors of M. tuberculosis UDP-galactopyranose mutase. inhibition, % at 10 µM. purified UGM, fluorescence polarization probe displacement. actives 0.06% (n = 320,000). P9WIQ1; in the data active = inhibition above about 10%, passing the limit was not always enough
The depositor's hits bear a star; . = no result shown. Sampled rows, rich in hits. Any-hit rate of the full collection: about 0.9%.

SMILES	Rv3671c protease	FadD28 FP inh	RecA intein inh	Mtb BioA inh	TcdB inh	UGM FP inh
COc1ccc(NC(=O)Nc2ccc3c(c2)C(=O)N([C@H](C)CO)C[C@H](C)[C@H](CN(C)CC2CC2)OCCCC[C@H](C)O3)cc1	.	.	.	0	0	.
COc1ccc2c3c([nH]c2c1)[C@@H](CO)N(C(=O)CN1CCOCC1)CC31CCN(C(=O)NC(C)C)CC1	.	.	.	.	-6	.
O=C(CN1CCOCC1)N[C@@H]1CC[C@H](CCn2cc(C3CCCCC3)nn2)O[C@@H]1CO	.	.	.	1	-1	.
Cc1ccc2c(c1)Oc1ccc(NC(=O)CCl)cc1C(=O)N2	-7	-5	60*	.	.	2
CCC(=O)Nc1ccc2c(c1)OC[C@H](C)N(C(=O)NC(C)C)C[C@H](C)[C@H](OC)CN(C)C2=O	.	.	.	-1	13*	.
c1ccc(-c2nnsc2-c2ncc[nH]2)cc1	-5	-3	-1	.	1	-2
N#C/C(=C/c1ccc2c(c1)OCO2)C(=O)Nc1ccc(O)cc1	-2	0	59*	-1	2	-5
COc1cccc(Oc2cn[nH]c2-c2ccc(O)cc2O)c1	9	-3	3	0	.	3
Cc1ccc(S(=O)(=O)N(C)C[C@H]2OCCCC[C@@H](C)Oc3ccc(NC(=O)NC(C)C)cc3C(=O)N([C@H](C)CO)C[C@H]2C)cc1	.	.	.	5	0	.
O=S(=O)(O)c1cccc2cccc(Nc3ccccc3)c12	-1	81*	-17	6	-1	-1
Cc1[nH]n(-c2ncc(-c3ccc(Cl)cc3)s2)c(=O)c1C(c1ccc(Cl)cc1)C(C#N)C#N (stereo not given)	8	4	7	.	.	4
Cc1cc2c(C(C)C)c(O)c(O)c(C=O)c2c(O)c1-c1c(C)cc2c(C(C)C)c(O)c(O)c(C=O)c2c1O	.	51*	7	4	-1	.
O=C1c2ccccc2C(=O)c2c1cccc2N(CCO)CCO	-9	1	5	-1	2	2
CC(=O)Nc1ccc(S(=O)(=O)Nc2nc3ccccc3nc2Nc2ccc(C(=O)O)c(O)c2)cc1	-6	25*	.	1	-4	3
C[C@@H]1CN([C@@H](C)CO)C(=O)c2cc(-c3ccccc3)cnc2O[C@@H]1CN(C)C(=O)c1ccccn1	.	.	.	2	-1	.
COc1ccc(CN(C)C[C@@H]2Oc3ccc(NC(=O)CCCN(C)C)cc3C(=O)N([C@H](C)CO)C[C@H]2C)cc1	.	.	.	-1	0	.
O=C1C(=Cc2ccc(Br)o2)C(=O)c2ccccc21	0	41*	.	1	.	1
O=C1c2[nH]nc(-c3ccccc3O)c2C(c2ccc(F)cc2)N1Cc1ccco1 (stereo not given)	-15	-15	20	-2	.	-1
O=C(O)c1ccc(/C=C(\c2nc3ccccc3[nH]2)c2nc3ccccc3s2)cc1	-2	-5	39*	8	0	0
O=C1c2cccc3c(N4CCCCC4)ccc(c23)C(=O)N1c1ccccn1	-3	0	-16	-2	.	10*
Cc1c(C(=O)c2ccc(F)cc2)c2ccccn2c1CCc1ccccn1	0	-3	-3	.	-2	3
COC(=O)c1ccc(C(C(=O)NC2CCCCC2)N(Cc2ccc(F)cc2)C(=O)Cc2cccs2)cc1 (stereo not given)	-5	-2	-2	0	.	0
O=c1[nH]c(/C=C\c2ccc(O)c(Cl)c2)nc(O)c1[N+](=O)[O-]	-3	1	2	-5	12*	-2
O=C(CCl)Nc1cccc(-c2cnc3ccccc3n2)c1	-16	1	46*	0	.	-2
O=C(Nc1sc(-c2ccccc2)cc1C(=O)O)c1ccccc1	13	19*	-1	8	1	0
SMILES	Rv3671c protease	FadD28 FP inh	RecA intein inh	Mtb BioA inh	TcdB inh	UGM FP inh
CCC(=O)N1CC[C@@H]2[C@@H](CO)Nc3ccc(-c4ccc(C(=O)N(C)C)cc4)cc3[C@@H]21	.	.	.	.	-1	.
O=C(Cc1ccccn1)N1CC2(C1)[C@H](c1ccccc1)[C@@H](CO)N2C(=O)c1ccccc1	.	.	.	.	-1	.
Oc1ccc(N=Nc2ccccc2-c2nn[nH]n2)c(O)c1	29	22*	0	6	-48	2
COc1ccc(NC(=O)Nc2cccc([N+](=O)[O-])c2)cc1Cl	-15	16*	-3	2	1	-3
C[C@@H]1CN([C@@H](C)CO)C(=O)c2ccccc2-c2ccccc2CO[C@H]1CN(C)C(=O)[C@H](C)c1ccccc1	.	.	.	2	1	.
Cc1noc(C)c1S(=O)(=O)Nc1ccc2c(c1)CC(=O)N([C@H](C)CO)C[C@@H](C)[C@H](CN(C)C(=O)Nc1ccccc1)O2	.	.	.	.	1	.
O=c1[nH]c(-c2ccccn2)cc2ccccc12	-12	-4	5	.	.	1
COc1cc(N2CCCC2)c(OC)cc1/C=C(/C#N)c1ccc(F)cc1	-5	-2	-3	-4	.	4
COc1ccc(-c2nc(C#N)c(NCc3ccc(F)cc3)o2)cc1OC	6	11*	3	3	.	1
C[C@H]1CN([C@@H](C)CO)C(=O)Cc2cc(NC(=O)Nc3ccc(C(F)(F)F)cc3)ccc2O[C@H]1CN(C)Cc1ccc2c(c1)OCO2	.	.	.	3	-2	.
CC1(c2ccc(OC(F)F)cc2)NC(=O)N(CC(=O)Nc2ccc3[nH]c(=O)[nH]c3c2)C1=O (stereo not given)	-2	12*	-7	1	3	0
Cc1ccc(NC(=O)CN2C(=O)S/C(=C/c3ccc(-c4cc(C(=O)O)ccc4C)o3)C2=O)cc1C	-13	14*	-89	0	.	2
CCC(=O)N1CC[C@H]2[C@@H]1c1cc(-c3ccccc3)ccc1N(C)[C@H]2CO	.	.	.	13	4	.
COc1cc(Cc2ccc(N)c(OC)c2)ccc1N	-6	-2	9	.	15*	-1
C[C@@H]1CN([C@@H](C)CO)C(=O)c2cc(C#CC3(O)CCCC3)cnc2O[C@@H]1CN(C)C(=O)C1CCC1	.	.	.	-2	0	.
O=C(NN1C(=O)/C(=C\c2ccc(O)c([N+](=O)[O-])c2)SC1=S)c1ccccc1Cl	5	15*	10	5	1	2
Cc1ccc(-c2cc(-c3ccc(C)cc3)[n+](-c3ccc(C(=O)[O-])cc3)c(-c3ccc(C)cc3)c2)cc1	-3	-3	40*	6	-1	-2
CC(=O)c1c(C)nc(-c2ccc(Cl)cc2)nc1N	-1	-4	0	.	1	-1
CCCNC(=O)N1CC[C@@H]2[C@@H](CO)N(C)c3ccc(-c4ccccc4)cc3[C@@H]21	.	.	.	.	11*	.
O=C(CN1C(=O)NC2(CCCc3ccccc32)C1=O)c1ccc(Br)cc1 (stereo not given)	-1	17*	7	-2	-1	-1
CO[C@H]1CN(C)C(=O)c2ccc(NC(=O)Cc3ccccc3)cc2OC[C@@H](C)N(CC2CC2)C[C@@H]1C	.	.	.	1	-1	.

Screening results from PubChem BioAssay.
